Assay outcomes deposited in PubChem by National Center for Advancing Translational Sciences (NCATS).
GLP1R ag: GLP-1 receptor (human) agonism; P43220; HEK293 GLP-1R CRE-luciferase, luminescence, 4-6 h; cells express a hypersensitive GLP-1R form; Potency, µM (doses to about 45.6 µM), without a hit: top-dose activation, usual class: activators; 0.007% of 380,000 active; AID 624172; further: % of control where 0% means no effect
Target sequence (P43220 whole entry, looked up): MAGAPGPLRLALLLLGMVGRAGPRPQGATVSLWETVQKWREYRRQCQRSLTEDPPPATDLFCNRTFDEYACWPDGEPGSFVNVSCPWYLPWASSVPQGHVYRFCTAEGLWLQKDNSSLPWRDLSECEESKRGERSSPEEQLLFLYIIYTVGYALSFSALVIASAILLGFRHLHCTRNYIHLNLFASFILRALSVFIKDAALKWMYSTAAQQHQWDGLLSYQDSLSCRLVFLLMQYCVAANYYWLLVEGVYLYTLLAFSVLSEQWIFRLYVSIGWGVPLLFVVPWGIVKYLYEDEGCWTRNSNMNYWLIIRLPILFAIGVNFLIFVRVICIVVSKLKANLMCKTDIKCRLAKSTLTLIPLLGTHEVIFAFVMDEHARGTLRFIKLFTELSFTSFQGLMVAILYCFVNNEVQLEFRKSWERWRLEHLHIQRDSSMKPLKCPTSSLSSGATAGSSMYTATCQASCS
BRCA1 expr act: increases BRCA1 expression. MCF7-BRCA1-FFLuc reporter, luminescence, 48 h; response scale: scaled: vehicle 0%, 10 µM genistein 100%. 1.1% of 380,000 active. Potency, µM (titrated, usually from 46.1 µM), inactives show top-dose activation, hits mostly activators; further: nearly all actives have a fitted effect of over 80% in size
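Reporter cells (MCF7, BRCA1 promoter-firefly luciferase) received library compounds across a concentration series for 48 h. End-point luminescence was measured and concentration-effect curves derived after normalization.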
a7 integrin act: activators of alpha7 integrin expression for muscular dystrophy. 0.064% of 350,000 active. Potency, µM (doses to about 38.3 µM), inactives show at the highest dose activation, usual class: activators. alpha7betagal myoblasts, beta-gal FDG fluorescence, 48 h;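 further: 100% = response of the positive control SU9516; nearly all actives have a fitted effect of over 60% in size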
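alpha7betagal+/- myoblasts (passage 13, 250/well) treated 48 h at 37C with compounds at 1:260 dilution of DMSO stock. Lysed, then beta-galactosidase activity read as FDG fluorescence (ex 480/em 540) after 30 min, with pre-read for autofluorescence.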
GLP1R inv ag: inverse agonists of human GLP-1 receptor; HEK293 GLP-1R CRE-luciferase, luminescence, 24 h; GLP-1R form is constitutively active; Potency, µM (highest dose often 38.3 µM), without a hit: top-dose activity change, negative = inhibition, hits mostly inhibitors; P43220; 1.6% of 410,000 active; AID 624417; further: on the % scale 0 is the no-effect control and ±100 the full control effect; nearly all actives have a fitted effect of over 55% in size
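Constitutively active GLP-1R drives a cAMP-responsive luciferase in stably transfected HEK293 cells; test compounds are added after overnight (12 h) attachment and left 24 hr, and signal loss in luminescence marks inhibition.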
HEK293 tox: cytotoxic in the GLP-1 receptor inverse agonist counter-screen. Potency, µM (top dose mostly 38.3 µM), for the others: at the top dose activity change, negative = inhibition, actives largely listed as inhibitors. 0.13% of 410,000 active. HEK293 cAMP-luciferase reporter cells, luminescence, 24 h. AID 624418;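 further: loss of luciferase light is scored as toxicity; on the % scale 0 is the no-effect control and ±100 the full control effect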
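Step one: seed cells (200 cells/uL, DMEM with 10% Nu serum, 1% pen-strep). Step two: 12-hour incubation at 37 deg C. Step three: pin 23 nL compound, incubate 24 hr. Step four: add luciferase reagent, read luminescence 12 min later.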
* hit, by the source's call; ? = inconclusive; . = no result shown; [ ] = another dose, or the depositor's remark. Sampled rows, rich in hits. Any-hit rate of the full collection: about 2.7%. The call rests on the fitted dose curve; in most records, active means well fitted curve in the direction sought with a large enough effect; inconclusive means small, poorly fitted or top-dose-only effect, or another doubt; inactive means no such curve, though single readings can be large; an effect the other way counts as inactive or inconclusive. Potency means the concentration at half of the fitted maximal effect.

SMILES	GLP1R ag	BRCA1 expr act	a7 integrin act	GLP1R inv ag	HEK293 tox
CN(C)CCCN(C(=O)c1ccco1)c1nc2ccc(Br)cc2s1	8.4%	-34.4%	-16.9%	3.16µM*	?
Cc1cc(N=NC(=O)c2ccccc2O)c2ccccc2c1O	5.1%	5.62µM*	-39.2%	17.4%	-15.5%
CCOc1ccc(CNC(=O)C2CCCN(c3nn4cc(-c5ccc(OC)cc5)nc4s3)C2)cc1 (stereo not given)	.	.	.	10.2%	21.3%
CN(C)c1cccc(C(=O)Nc2cccc(S(=O)(=O)NC3=NCCC3)c2)c1	15.0%	3.98µM*	7.2%	31.6%	7.0%
Cc1ccc(Cl)cc1NC(c1ccc(F)cc1)c1nnc(-c2ccccc2)o1 (stereo not given)	.	.	.	?	4.6%
O=C(NCc1ccco1)Nc1ccc(Br)cc1Cl	-6.6%	12.6µM*	-24.8%[7.66 µM]	0.0%	-10.3%
O=C(CN1CCCC1)Nc1ccc(Oc2ccc(NC(=O)CN3CCCC3)cc2)cc1	6.4%	-40.8%	-66.1%	1.78µM*	?
CCN(c1ccccc1)S(=O)(=O)c1ccc(C(=O)Nc2cccc(NC(C)=O)c2)cc1	11.5%	-24.9%	-26.5%	?	-3.1%
Cc1ccc(CCNC(=O)c2ccc(CSCc3ccc(C)cc3)o2)cc1	.	.	.	?	12.3%
CCC(CC)C(=O)Nc1nnc(S(=O)(=O)N2CCCCCC2)s1	16.0%	-9.3%	4.2%	7.94µM*	-2.5%
O=C(CC1C(=O)N(c2ccccc2)C(=S)N1c1ccccc1)c1ccc(Br)cc1 (stereo not given)	8.7%	15.5%	0.3%	11.2µM*	0.9%
COc1ccc(OC)c(NC(=O)CSc2nnc(C3CCCCC3)n2-c2ccccc2)c1	6.1%	-25.7%	11.6%	3.98µM*	2.0%
O=S1(=O)c2ccccc2OC(COCc2ccccc2)CN1Cc1ccccc1 (stereo not given)	-2.0%	-15.8%	9.6%	?	5.5%
Cc1[nH]c2ccccc2c1N=Nc1cccc(C(=O)O)c1	1.2%	3.16µM*	-28.9%	0.5%	?
C/C(=N\N=C(c1ccccc1)c1ccccc1)c1ccco1	6.3%	0.0%	-21.2%	?	24.8%
S=C1NCCc2ccccc2C1c1ccccc1 (stereo not given)	0.7%	-16.4%	-24.4%	11.2µM*	?
CCOc1ccccc1C(=O)NCc1ccc2c(c1)CCN2C(C)=O	.	.	.	-8.7%	-13.8%
Oc1cc(O)c(/C=C/c2ccnc3ccccc23)c(O)c1	.	9.0%	.	.	.
CNC(=S)Nc1ccc([N+](=O)[O-])cc1C	8.6%	-14.9%	-20.8%	-16.3%	-5.5%
Cc1cccc(C(C)C)c1NC(=O)C1CCCN1S(=O)(=O)c1cccc2nsnc12 (stereo not given)	.	.	.	-12.3%	0.4%
CC1CCc2c(C(=O)Nc3ccccn3)csc2C1 (stereo not given)	17.1%	?	?	?	10.7%
COc1ccc(C)cc1NC(=O)C(=O)NCC(c1cccnc1)N1CCN(c2ccccc2F)CC1 (stereo not given)	.	.	.	?	-8.6%
CCCC(=O)NC(c1ccccc1Cl)c1c(O)ccc2ccccc12 (stereo not given)	-14.7%	-43.9%	3.0%	7.08µM*	?
Cc1ccc(-c2nc(CS(=O)CC(=O)NCCN3CCCC3)c(C)o2)cc1 (stereo not given)	-1.7%	-39.8%	-18.5%	-12.3%	-5.5%
Cc1cc(N2CCCCC2C)nc(-c2ccccc2O)n1 (stereo not given)	21.6%	0.0%	23.6%	11.2µM*	-1.0%
SMILES	GLP1R ag	BRCA1 expr act	a7 integrin act	GLP1R inv ag	HEK293 tox
CC(C)CC(O)(CC(C)C)C(=O)NNc1ccccc1	-7.7%	-31.1%	8.9%	5.62µM*	-14.9%
Cc1ccc(CSc2nnc(Nc3ccc(C)cc3)s2)cc1	11.9%	-1.3%	11.7%	0.7%	-14.0%
COc1ccc(-n2c(SCC(=O)Nc3ccccc3)nnc2-c2ccoc2C)cc1	2.2%	-4.5%	13.0%	?	17.0%
CCOc1ccc(S(=O)(=O)Nc2ccc(-c3ccc(OC)nn3)cc2)cc1	.	.	.	0.1%	-10.7%
Cc1ccc(/C=N/NC(=O)c2ccoc2C)s1	-0.6%	?	21.0%	-3.6%	10.0%
Cc1cc(C)c2c(CN(C)Cc3ccccc3)cc(=O)oc2c1	?	12.6µM*	.	?	16.1%
COc1ccccc1CNC(=O)CCC(=O)N1Cc2ccccc2Oc2ncccc21	.	.	.	7.5%	-0.5%
